Compound activity deposited in PubChem by Broad Institute.
YB-1 expr inh: YB-1 expression inhibition; delta delta Cp (YB-1 minus CDIP) (no concentration beside the values); actives 0.37% (n = 30,000); U2OS, qRT-PCR YB-1 vs CDIP delta delta Cp, 16 h; stronger effect = higher value; zero = DMSO, each unit about twofold;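 active = delta delta Cp rounded down to an integer at or above 3, about 3 SD of DMSO wells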;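 also: higher means less YB-1 transcript or more CDIP transcript relative to DMSO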
ROS inducer: raises reactive oxygen species in U2OS cancer cells | ROS induction (% of piperlongumine), % at 10 µM | U2OS ROS induction, H2DCF-DA fluorescence | actives 2% (n = 46,000) | AID 624156; in the data active = ROS induction above about 79%, passing the limit was not always enough;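 also: 0% = DMSO vehicle median and 100% = reference compound median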
Active calls of the source: *; . = not tested or not shown. Only some compounds are listed: those with a hit (about 2.1% of all), similar ones and a draw of the others.

SMILES	YB-1 expr inh	ROS inducer
COc1ccc(-c2cc(C)nc(SCC(=O)c3cccc([N+](=O)[O-])c3)n2)cc1	.	92.2*
C[C@H](CO)N1C[C@H](C)[C@H](CN(C)S(=O)(=O)c2cn(C)cn2)Oc2ccc(NC(=O)Nc3ccc(F)cc3)cc2CC1=O	-0.0918	-0.9
Cc1ccc(-c2nn3c(C)nnc3c3ccccc23)cc1S(=O)(=O)NCc1ccco1	.	125.0*
O=C(O)CCC(=O)c1ccc2c(c1)OCCCO2	0.0902	9.7
C[C@H](CO)N1C[C@H](C)[C@H](CN(C)Cc2ccc(Oc3ccccc3)cc2)Oc2ccc(NC(=O)Cc3cn(C)c4ccccc34)cc2CC1=O	-0.0802	5.0
CC(=O)Oc1ccc2occ(C(=O)CCN(C)C)c2c1	-0.121	98.4*
CCc1cccc(NC(=O)O[C@H]2[C@H](OC(=O)Nc3ccccc3)[C@@H](OC(=O)Nc3ccccc3)[C@@H](OC)O[C@@H]2CO)c1	0.164	54.9
CCOC(=O)c1ccc2nc(C(F)(F)F)nc(NCc3ccc(Cl)cc3)c2c1	0.344	9.9
COC(=O)c1c(NC(=O)C2CC(=O)NN2Cc2ccccc2)sc2c1CCC(C)C2 (stereo unspecified)	.	40.3
C[C@@H]1CN([C@H](C)CO)C(=O)Cc2cc(NS(=O)(=O)c3ccccc3)ccc2O[C@H]1CN(C)S(=O)(=O)c1ccccc1	5.14*	1.2
Cc1c(CO)c2ccccc2n1Cc1ccccc1C#N	.	1.7
C[C@@H]1CN([C@H](C)CO)C(=O)c2cccc(NC(=O)C3CCOCC3)c2O[C@H]1CN(C)Cc1ccc(-c2ccccc2)cc1	0.353	100.0*
CCNC(=S)Nc1sc2c(c1C#N)CCC(C)C2 (stereo unspecified)	-0.137	166.9*
CCOc1ccc(-c2cn3c(n2)sc2cc(C(=O)N4CCN(C)CC4)ccc23)cc1	.	35.0
CCOC(=O)c1cnc2ccc(OCC)cc2c1NCCCN1CCOCC1	.	51.9
CS(=O)(=O)N(CC(=O)Nc1cc(Cl)ccc1Oc1ccccc1)c1ccccc1F	.	15.9
O=C(NCc1ccco1)c1cnn2c(C(F)F)cc(-c3ccccc3)nc12	.	192.9*
CN(C)C(=O)[C@]1(CCS(=O)(=O)c2ccccc2)N=C(c2ccc(OCCCO)cc2)O[C@@H]1c1ccccc1	0.0978	94.8*
CCc1ccc(NC(=O)Cn2cnc3c(cnn3-c3ccccc3)c2=O)cc1	.	-3.5
COc1cc(C(=O)OC[C@@]2(O)CO[C@H](OC3C(CO)OC(Oc4cc(OC)c(OC)c(OC)c4)C(O)C3O)[C@@H]2O)cc(OC)c1O (stereo partly specified)	0.0368	-1.5
COc1cc2c(cc1OC)CN(C(=O)[C@H]1[C@@H]3C(=O)O[C@@H](c4ccccc4)[C@@H](c4ccccc4)N3[C@@H](c3ccccc3OCCO)[C@]13C(=O)Nc1ccc(C#CC4=CCCCC4)cc13)CC2	-0.259	86.7*
C[C@H]1CN([C@@H](C)CO)C(=O)c2cc(NC(=O)Nc3ccc4c(c3)OCO4)ccc2O[C@H]1CN(C)C(=O)Nc1ccc(F)cc1	-0.22	85.9*
C[C@@H]1CCCCO[C@@H](CN(C)C(=O)Nc2ccc(C(F)(F)F)cc2)[C@@H](C)CN([C@H](C)CO)C(=O)c2cc(NS(=O)(=O)c3ccccc3)ccc2O1	-0.206	101.7*
C=CCn1cc(C=C2C(=O)OC3(CCCC3)OC2=O)c2ccccc21	.	45.0
COC(=O)c1c(NC(=O)C2CC(=O)NN2Cc2ccccc2)sc2c1CCC2 (stereo unspecified)	.	149.4*
SMILES	YB-1 expr inh	ROS inducer
Fc1ccc(-c2csc(N3CCN(C/C=C\c4ccccc4)CC3)n2)cc1	.	6.8
C[C@H]1CN([C@@H](C)CO)C(=O)c2cccc(NC(=O)Nc3cccc4ccccc34)c2O[C@@H]1CN(C)S(=O)(=O)c1ccc(F)cc1	-0.561	150.8*
CS(=O)(=O)N(CC(=O)Nc1ccc(Cl)c(C(F)(F)F)c1)c1cccc([N+](=O)[O-])c1	.	8.1
COC(=O)c1ccc(S(=O)(=O)N2CCN(c3ccc(C(F)(F)F)cn3)CC2)n1C	.	8.2
Cc1ccc(C2=NS(=O)(=O)N(C)C(C(=O)Nc3sc4c(c3C(N)=O)CCCC4)=C2)cc1	.	-11.9
O=C(Nc1ccc(OC(F)(F)F)cc1)N1CCN(C(c2ccccc2)c2ccccc2)CC1	.	7.0
CC1(C)Cc2nc3sc4c(NCC5CCCO5)ncnc4c3cc2CO1 (stereo unspecified)	.	-11.0
COc1cc(C2OCC3C(c4cc(OC)c5c(c4)OCO5)OCC23)cc(OC)c1OC (stereo unspecified)	0.858	34.1
COc1ccc(CCNC(=O)c2ccc3c(=O)n(CC4CCCO4)c(=S)[nH]c3c2)cc1OC (stereo unspecified)	-0.46	3.4
